From PubChem BioAssay (NCATS)
Several values for one entry are separate records, joined by “and”; a condition that tells them apart may be missing. Equal entries are not always repeated. Records with an inconclusive call do not appear. More than one record can exist for a structure, and the calls need not agree. Activity calls are given as the source filed them. Unless noted, the call rests on the fitted dose curve; in most records, active means well fitted curve in the direction sought with a large enough effect; inconclusive means small, poorly fitted or top-dose-only effect, or another doubt; inactive means no such curve, though single readings can be large; an effect the other way counts as inactive or inconclusive.

Columns and labels:
[1] = NS1 protein of Zika virus - qHTS assay to identify small molecule inhibitors in human HEK 293 cells (AID 1347053); further: nearly all actives have a fitted effect of over 55% in size; further: potency means the concentration at half of the fitted maximal effect
Outline: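 TR-FRET signal from two anti-ZIKV NS1 antibodies quantified NS1 in HEK 293 cells 24 h after MR766 infection at MOI = 0.5; compounds were added 1 h before virus. Uninfected cells and infected cells defined the NS1 normalization range.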

[2] = qHTS of pediatric cancer cell lines to identify multiple opportunities for drug repurposing: Primary screen for TC32 cells (AID 1347089); further: nearly all actives have a fitted effect of over 60% in size
Outline: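 Luminescent CellTiter-Glo read-out of metabolically active TC32 cells after 48 h compound exposure. Primary: MIPE 11-point, 0.78 nM–46 µM; NPC 8-point, 0.59 nM–46 µM. Confirmatory: 11-point dilutions.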

[3] = qHTS of pediatric cancer cell lines to identify multiple opportunities for drug repurposing: Primary screen for SJ-GBM2 cells (AID 1347091); further: potency means the concentration at half of the fitted maximal effect
Outline: (§1)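 Cell viability, CellTiter-Glo luminescence; 500-1,000 cells/well, 8- or 11-point titration, 48 h compound exposure at 37 degrees C, 5% CO2. Controls: DMSO neutral, bortezomib 2.3 µM final as positive.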

[4] = qHTS of pediatric cancer cell lines to identify multiple opportunities for drug repurposing: Primary screen for A673 cells (AID 1347092); further: nearly all actives have a fitted effect of over 45% in size; further: potency means the concentration at half of the fitted maximal effect
Outline: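 A673 cells (500-1,000 cells/well in growth media) were pre-incubated 5 h at 37 degrees C, then exposed to compounds for 48 h. Viability was read as CellTiter-Glo luminescence; concentration-response curves came directly from the primary screen.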

[5] = qHTS of pediatric cancer cell lines to identify multiple opportunities for drug repurposing: Primary screen for SK-N-MC cells (AID 1347093); further: potency means the concentration at half of the fitted maximal effect
Outline: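 Metabolically active cells were quantified by ATP-dependent luminescence (CellTiter-Glo, 15 min at room temperature) following 48 h treatment. Cells had been plated at 500-1,000 per well and settled for 5 h beforehand.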

[6] = qHTS of pediatric cancer cell lines to identify multiple opportunities for drug repurposing: Primary screen for BT-37 cells (AID 1347094); further: potency means the concentration at half of the fitted maximal effect
Outline: (§2)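 Cells plated at 500-1,000/well in growth medium, compounds added after 5 h. MIPE tested at 11 points (from 0.78 nM), NPC at 8 points (from 0.59 nM). CellTiter-Glo luminescence after 48 h; concentration-response curves from primary screen.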

[7] = qHTS of pediatric cancer cell lines to identify multiple opportunities for drug repurposing: Primary screen for NB-EBc1 cells (AID 1347095); further: potency means the concentration at half of the fitted maximal effect
Outline: as §2

[8] = qHTS of pediatric cancer cell lines to identify multiple opportunities for drug repurposing: Primary screen for DAOY cells (AID 1347090); further: nearly all actives have a fitted effect of over 55% in size; further: potency means the concentration at half of the fitted maximal effect
Outline: as §1

[9] = P-glycoprotein substrates identified in KB-8-5-11 adenocarcinoma cell line, qHTS therapeutic library screen (AID 1346987); further: nearly all actives have a fitted effect of over 65% in size; further: potency means the concentration at half of the fitted maximal effect
Outline: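 In this qHTS, P-gp-rich KB-8-5-11 cells received library compounds across a concentration range. Viability was quantified by luminescence after 72 h at 37 degree C.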

[10] = Natriuretic polypeptide receptor (hNpr1) antagonism - Pilot counterscreen GloSensor control cell line (AID 1347045; calls by dose curve; further: series mostly up to about 38 µM)
Outline: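 HEK293 cGMP-sensor cells; 2% GloSensor reagent 2 h RT; LOPAC compounds in 1:5 titrations 30-50 min; 50 uM SNP 20 min; luminescence pre-read and post-read.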

[11] = biological target: Atrial natriuretic peptide receptor 1 (Homo sapiens) (UniProt P16066); test: Natriuretic polypeptide receptor (hNpr1) antagonism - Pilot screen (AID 1347049; calls by dose curve;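 further: HEK293 cells with hNpr1 and GloSensor cGMP luciferase stimulated by 0.1 nM hNppA; agonist-evoked cGMP luminescence read 20 min after hNppA addition; series mostly up to about 58 µM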)
Sequence of Atrial natriuretic peptide receptor 1 (Homo sapiens) (P16066 whole entry, looked up): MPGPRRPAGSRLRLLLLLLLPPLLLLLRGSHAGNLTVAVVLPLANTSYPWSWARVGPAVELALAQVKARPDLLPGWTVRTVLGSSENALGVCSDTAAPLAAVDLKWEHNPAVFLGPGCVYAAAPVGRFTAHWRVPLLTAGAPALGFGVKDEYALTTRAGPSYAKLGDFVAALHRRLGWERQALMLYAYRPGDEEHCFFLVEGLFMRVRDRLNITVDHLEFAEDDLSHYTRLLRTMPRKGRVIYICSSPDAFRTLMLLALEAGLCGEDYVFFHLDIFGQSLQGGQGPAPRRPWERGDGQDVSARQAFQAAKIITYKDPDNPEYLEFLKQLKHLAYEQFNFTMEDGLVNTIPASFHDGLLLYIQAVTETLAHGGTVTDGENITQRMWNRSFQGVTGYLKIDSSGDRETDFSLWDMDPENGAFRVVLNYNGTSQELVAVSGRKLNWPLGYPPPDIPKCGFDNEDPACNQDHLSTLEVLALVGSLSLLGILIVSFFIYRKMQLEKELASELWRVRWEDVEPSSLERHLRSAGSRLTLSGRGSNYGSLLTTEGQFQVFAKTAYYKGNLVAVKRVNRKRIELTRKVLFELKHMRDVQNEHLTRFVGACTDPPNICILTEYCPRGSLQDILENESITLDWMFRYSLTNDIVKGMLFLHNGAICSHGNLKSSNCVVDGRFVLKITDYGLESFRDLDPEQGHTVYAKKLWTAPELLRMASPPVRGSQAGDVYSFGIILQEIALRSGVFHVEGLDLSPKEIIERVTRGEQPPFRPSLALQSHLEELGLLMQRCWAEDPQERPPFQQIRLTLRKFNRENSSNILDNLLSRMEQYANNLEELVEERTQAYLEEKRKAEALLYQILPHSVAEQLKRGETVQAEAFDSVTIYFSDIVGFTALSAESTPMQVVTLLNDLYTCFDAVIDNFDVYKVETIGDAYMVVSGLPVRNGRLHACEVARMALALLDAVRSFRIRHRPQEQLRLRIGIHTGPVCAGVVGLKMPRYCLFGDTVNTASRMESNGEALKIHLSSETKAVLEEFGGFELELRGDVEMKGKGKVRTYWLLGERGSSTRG
Outline: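 Receptor antagonism read as cGMP-dependent luminescence in hNpr1/pGS-40F HEK293 cells: pre-read after 30 min compound exposure, post-read 20 min after hNppA agonist at 0.1 nM final, all at room temperature, protected from light; A-71915 titration as control.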

[12] = biological target: Atrial natriuretic peptide receptor 2 (Homo sapiens) (UniProt P20594); test: Natriuretic polypeptide receptor (hNpr2) antagonism - Pilot subtype selectivity assay (AID 1347050; calls by dose curve)
Sequence of Atrial natriuretic peptide receptor 2 (Homo sapiens) (P20594 whole entry, looked up): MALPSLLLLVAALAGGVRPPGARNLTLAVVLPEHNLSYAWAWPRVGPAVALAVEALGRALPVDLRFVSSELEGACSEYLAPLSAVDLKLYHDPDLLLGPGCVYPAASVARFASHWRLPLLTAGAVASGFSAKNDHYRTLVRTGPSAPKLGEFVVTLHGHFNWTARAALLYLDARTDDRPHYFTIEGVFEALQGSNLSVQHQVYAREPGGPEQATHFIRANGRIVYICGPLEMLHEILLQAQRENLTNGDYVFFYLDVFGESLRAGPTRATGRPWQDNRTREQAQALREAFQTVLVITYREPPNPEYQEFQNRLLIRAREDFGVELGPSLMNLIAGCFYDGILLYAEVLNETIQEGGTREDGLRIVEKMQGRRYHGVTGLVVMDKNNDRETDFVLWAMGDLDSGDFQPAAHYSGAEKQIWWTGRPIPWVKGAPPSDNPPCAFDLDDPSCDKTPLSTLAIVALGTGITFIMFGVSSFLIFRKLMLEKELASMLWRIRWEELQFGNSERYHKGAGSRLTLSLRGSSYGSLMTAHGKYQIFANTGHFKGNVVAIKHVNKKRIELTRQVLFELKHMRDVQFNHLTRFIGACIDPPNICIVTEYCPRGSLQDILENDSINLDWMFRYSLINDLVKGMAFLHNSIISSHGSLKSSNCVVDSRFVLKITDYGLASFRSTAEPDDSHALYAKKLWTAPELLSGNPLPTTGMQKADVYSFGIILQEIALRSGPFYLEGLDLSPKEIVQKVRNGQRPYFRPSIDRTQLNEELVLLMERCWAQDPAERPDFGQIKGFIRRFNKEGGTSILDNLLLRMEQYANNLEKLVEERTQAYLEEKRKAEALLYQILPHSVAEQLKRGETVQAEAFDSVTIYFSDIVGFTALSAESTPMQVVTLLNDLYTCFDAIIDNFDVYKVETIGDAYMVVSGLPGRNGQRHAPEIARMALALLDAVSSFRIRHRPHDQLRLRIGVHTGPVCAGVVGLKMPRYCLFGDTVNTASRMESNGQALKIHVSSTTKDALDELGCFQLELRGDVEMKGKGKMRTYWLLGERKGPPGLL
Outline: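 Antagonist mode: compounds (LOPAC1280, seven 1:5 dilutions) added 30 min before 1 nM hNppC stimulation of hNpr2-HEK293 cGMP-sensor cells; luminescence read before and 20 min after agonist at ambient temperature.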

[13] = biological target: T1, Tyrosine-protein phosphatase non-receptor type substrate 1 (Homo sapiens) + Leukocyte surface antigen CD47 (Homo sapiens) (UniProt P78324+Q08722); test: CD47-SIRPalpha protein protein interaction - LANCE assay qHTS validation (AID 1347057; active means well fitted curve in the direction sought with a large enough effect in the signal ratio, with a control signal flat, not every such curve was filed as active; the % refers to the signal ratio; further: series mostly up to about 38 µM)
T1 sequence (P78324 whole entry, looked up, the tested form may be a part): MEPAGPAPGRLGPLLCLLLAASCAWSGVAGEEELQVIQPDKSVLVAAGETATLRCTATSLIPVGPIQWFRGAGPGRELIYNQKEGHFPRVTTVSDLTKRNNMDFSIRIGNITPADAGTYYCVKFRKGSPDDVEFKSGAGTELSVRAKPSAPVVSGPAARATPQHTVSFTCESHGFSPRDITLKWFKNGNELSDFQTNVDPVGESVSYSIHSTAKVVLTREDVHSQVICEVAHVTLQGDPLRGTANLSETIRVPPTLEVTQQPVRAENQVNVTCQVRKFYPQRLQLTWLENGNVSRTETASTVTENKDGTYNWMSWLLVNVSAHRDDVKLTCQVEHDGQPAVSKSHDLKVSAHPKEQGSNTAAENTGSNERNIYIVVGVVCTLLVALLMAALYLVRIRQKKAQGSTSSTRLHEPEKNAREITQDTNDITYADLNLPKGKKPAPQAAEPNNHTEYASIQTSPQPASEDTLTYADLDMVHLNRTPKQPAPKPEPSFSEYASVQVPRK
T1 sequence (Q08722 whole entry, looked up, the tested form may be a part): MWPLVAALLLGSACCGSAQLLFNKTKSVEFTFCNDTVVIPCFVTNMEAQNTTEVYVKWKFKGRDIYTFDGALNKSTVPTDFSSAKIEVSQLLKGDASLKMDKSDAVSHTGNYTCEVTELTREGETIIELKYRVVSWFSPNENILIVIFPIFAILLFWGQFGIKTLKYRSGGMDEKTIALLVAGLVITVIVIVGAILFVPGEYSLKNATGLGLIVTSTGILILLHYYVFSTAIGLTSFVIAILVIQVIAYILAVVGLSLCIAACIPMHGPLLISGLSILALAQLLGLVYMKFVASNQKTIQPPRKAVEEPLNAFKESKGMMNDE
Outline: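 Inhibition of soluble CD47/SIRPalpha ectodomain association by titrated compounds, measured as 665/615 nm time-resolved FRET ratio after sequential 30 min room-temperature incubations.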

[14] = biological target: T1, Tyrosine-protein phosphatase non-receptor type substrate 1 (Homo sapiens) + Leukocyte surface antigen CD47 (Homo sapiens); test: CD47-SIRPalpha protein protein interaction - HTRF assay qHTS validation (AID 1347058; active means well fitted curve in the direction sought with a large enough effect in the signal ratio, not every such curve was filed as active; the % refers to the signal ratio; further: series mostly up to about 38 µM)
Outline: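 Soluble extracellular domains (6His-CD47, Avi-tag-biotinylated SIRPalpha) in PBS pH 7.4 with 0.05% IGEPAL CA-630. Compounds were preincubated 30 min at RT with CD47 and anti-His-Eu, then SIRPalpha and SAV-XL665 were added. TR-FRET 665/615 ratio.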

[15] = biological target: T1, Tyrosine-protein phosphatase non-receptor type substrate 1 (Homo sapiens) + Leukocyte surface antigen CD47 (Homo sapiens); test: CD47-SIRPalpha protein protein interaction - Alpha assay qHTS validation (AID 1347059);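 further: bead proximity luminescence from CD47 binding SIRPalpha after compound preincubation with SIRPalpha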
Outline: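 AlphaScreen signal between CD47-His (12.5 nM) and biotin-SIRPalpha (25 nM) soluble extracellular domains, bead-captured via Ni-NTA and streptavidin. Compounds, in 7-point titrations, met SIRPalpha 30 min before CD47; PBS pH 7.4 with 0.05% IGEPAL.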

[16] = biological target: Parathyroid hormone/parathyroid hormone-related peptide receptor (Homo sapiens) (UniProt Q03431); test: qHTS for PTHR1 Agonists: Optimization Screen against the NCGC LOPAC library (AID 1347079);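 further: GloSensor cAMP luminescence in HEK-293 GP2 cells expressing human PTHR1 with IBMX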
Sequence of Parathyroid hormone/parathyroid hormone-related peptide receptor (Homo sapiens) (Q03431 whole entry, looked up): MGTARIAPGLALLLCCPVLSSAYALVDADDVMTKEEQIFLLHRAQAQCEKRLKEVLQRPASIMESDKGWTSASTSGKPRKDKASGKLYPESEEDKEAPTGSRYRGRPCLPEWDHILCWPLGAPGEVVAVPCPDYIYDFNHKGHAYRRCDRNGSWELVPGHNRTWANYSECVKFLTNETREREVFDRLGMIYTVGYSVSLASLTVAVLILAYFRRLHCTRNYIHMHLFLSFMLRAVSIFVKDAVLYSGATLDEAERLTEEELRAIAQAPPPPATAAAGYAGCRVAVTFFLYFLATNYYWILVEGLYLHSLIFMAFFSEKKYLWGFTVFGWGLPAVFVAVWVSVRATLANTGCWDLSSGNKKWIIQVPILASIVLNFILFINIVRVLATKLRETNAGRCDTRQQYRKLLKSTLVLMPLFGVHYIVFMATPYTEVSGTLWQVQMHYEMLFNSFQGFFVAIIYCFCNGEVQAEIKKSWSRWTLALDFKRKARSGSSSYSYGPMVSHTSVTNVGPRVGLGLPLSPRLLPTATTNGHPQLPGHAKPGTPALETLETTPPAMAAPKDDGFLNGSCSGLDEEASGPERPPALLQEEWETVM
Outline: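 Signal increase flags agonism. GP2 cells, derived from HEK-293, express human PTHR1 and a GloSensor cAMP construct.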

Measured: Potency

CC[C@H](NC(C)C)[C@H](O)c1ccc(O)c2[nH]c(=O)ccc12
inactive: [1] | [2] | [3] | [4] | [5] | [6]

Cc1nnc(NS(=O)(=O)c2ccc(N)cc2)s1
active: [5] 833 nM
inactive: [1]

NC(=O)c1cccnc1
inactive: [1] | [3] | [4] | [5] | [6] | [7]

CCCCCCNC(=O)n1cc(F)c(=O)[nH]c1=O
inactive: [1] | [8] | [3]
active: [5] 16600 nM

O=c1oc2c(O)c(O)cc3c(=O)oc4c(O)c(O)cc1c4c23
inactive: [1] | [2] | [3] | [4] | [5] | [6] | [7]

CC(C)(C)NC(=O)[C@H]1CC[C@H]2[C@@H]3CC[C@H]4NC(=O)C=C[C@]4(C)[C@H]3CC[C@]12C
inactive: [1] | [2]
active: [3] 14.8 µM

Oc1c(Cl)cc(Cl)c2cccnc12
active: [9] 1460 nM | [3] 8.41 µM and 11.8 µM | [4] 2.66 µM and 9.35 µM | [5] 4.73 µM and 9.35 µM | [6] 24.6 µM and 27.3 µM

CNCC[C@H](Oc1cccc2ccccc12)c1cccs1
active: [4] 1.18 µM | [5] 1050 nM
inactive: [9] | [2] | [3] | [7]

CC(=O)CC(c1ccccc1)c1c(O)c2ccccc2oc1=O (stereo unspecified)
inactive: [1] | [3] | [4] | [6] | [7]

CCC(=O)O[C@]1(C(=O)CCl)[C@@H](C)C[C@H]2[C@@H]3CCC4=CC(=O)C=C[C@]4(C)[C@@]3(F)[C@@H](O)C[C@@]21C
active: [5] 26.6 µM and 20.9 µM
inactive: [1] | [2] | [8] | [3] | [4] | [6] | [7]

CC(N)C12CC3CC(CC(C3)C1)C2 (stereo unspecified)
inactive: [1] | [2] | [8] | [3] | [4] | [5] | [6]

NC(=O)N1c2ccccc2CC(=O)c2ccccc21
inactive: [1] | [8] | [3] | [4] | [5] | [6] | [7]

CCCc1cc(C(N)=S)ccn1
inactive: [1] | [2] | [8] | [3] | [4] | [5] | [6]

C[C@@H](NCCCc1cccc(C(F)(F)F)c1)c1cccc2ccccc12
inactive and 20.6 µM (active): [9]
inactive: [1] | [3] | [4] | [6] | [7]

CC(C)(Sc1cc(C(C)(C)C)c(O)c(C(C)(C)C)c1)Sc1cc(C(C)(C)C)c(O)c(C(C)(C)C)c1
inactive: [1] | [2] | [3] | [6] | [7]

CCCc1nc(C)c2c(=O)[nH]c(-c3cc(S(=O)(=O)N4CCN(CC)CC4)ccc3OCC)nn12
inactive and 10.5 µM (active): [1]
inactive: [2]

NC(=O)c1ccc2[nH]ccc2c1
inactive: [10] | [11] | [12] | [1] | [13] | [14] | [15] | [16] | [2] | [8] | [3] | [4] | [5] | [6]

Nc1ccc(S(=O)(=O)Nc2ccccn2)cc1
inactive: [1] | [2] | [8] | [3] | [4] | [5] | [6]

CN1CCN(c2c(F)cc3c(=O)c(C(=O)O)cn(CCF)c3c2F)CC1
inactive: [1] | [3] | [4] | [5] | [6]

NC(N)=NC(N)=NCCc1ccccc1
inactive: [1] | [2] | [3] | [5] | [7]
active: [8] 18.7 µM | [4] 8.41 µM and 5.9 µM

CC(C)(C#N)c1cc(Cn2cncn2)cc(C(C)(C)C#N)c1
inactive: [1] | [2] | [3] | [4] | [5] | [6] | [7]

Nc1[nH]c(=O)ncc1F
inactive: [1] | [2] | [8] | [3] | [4] | [5]

CN1CCCC(n2nc(Cc3ccc(Cl)cc3)c3ccccc3c2=O)CC1 (stereo unspecified)
inactive: [1]
active: [3] 1.32 µM | [4] 0.935 µM | [5] 833 nM | [6] 2.43 µM | [7] 1180 nM

Cc1nnc(C(=O)NC(C)(C)c2nc(C(=O)NCc3ccc(F)cc3)c(O)c(=O)n2C)o1
inactive: [1] | [2] | [8] | [3] | [4] | [5] | [6] | [7]

CC(=O)Oc1ccccc1C(=O)Nc1ncc([N+](=O)[O-])s1
inactive: [1]
active: [8] 13.6 µM | [3] 8.55 µM | [4] 42.9 µM | [6] 28 µM and 19.5 µM

Cc1ncc([N+](=O)[O-])n1CCO
inactive: [1] | [2] | [8] | [3] | [4] | [5] | [6] | [7]

Nc1nc(=S)c2[nH]cnc2[nH]1
active: [8] 2.11 µM and 1.87 µM | [3] 0.935 µM | [4] 841 nM and 743 nM | [5] 2.99 µM and 1.66 µM | [6] 2.46 µM and 1.93 µM | [7] 743 nM
inactive: [1]

Clc1ccccc1CN1CCc2sccc2C1
active: [6] 1.53 µM
inactive: [1] | [2] | [8] | [7]
